Activity calls are given as the source filed them.

Here are results for 16 compounds from PubChem BioAssay.

In assay [1] the test system is Plasmodium falciparum Sir2 (PF13_0152, Sir2A). Description: Plasmodium falciparum Sir2A binding compounds – biochemical, small-molecule microarray, 635 nm fluorescence, primary screen (AID 1098).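 Further: score merges spot fluorescence intensity with its signal-to-noise ratio.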 The note with it: fluorescence 635 nm, higher = more signal.
Assay [2] in a line: probe aDKK1 binding to arrayed compounds – biochemical, biotinylated probe, 635/667 nm fluorescence, primary screen (AID 1099).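 Further: score merges 667nm spot fluorescence with signal to noise across triplicate slides; reference of the scale not given here.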 Conditions: small-molecule microarray, higher = more signal.
Assay [3] is described as follows: probe aCHRDL2 binding to arrayed compounds – biochemical, biotinylated probe, 635/667 nm fluorescence, primary screen (AID 1100). The note with it: small-molecule microarray, higher = more signal.
The nature of assay [4]: change in splice reporter luminescence, either direction, cell-based, HEK293, spliceosome inhibition project, primary screen (AID 1101).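 Further: HEK293 cells carrying a splicing-competent luciferase reporter gene; test concentration not given here.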 Conditions: HEK293 splicing luciferase reporter, 24 h, higher = more signal, called active from +8 up or from −8 down. For orientation: In a reporter assay the amount or activity of a reporter protein is the signal.
The target in assay [5] is Fibroblast growth factor 10 (Homo sapiens) (UniProt O15520). Description: compounds binding fibroblast growth factor 10 – biochemical, small-molecule microarray, 635 nm fluorescence, primary screen (AID 1102). Conditions: FGF10 binding, fluorescence 635 nm, higher = more signal.
Assay [6] concerns glycogen synthase kinase-3 (GSK3A per assay name; protocol says GSK3B). As to the kind of experiment: compounds binding glycogen synthase kinase-3 – biochemical, small-molecule microarray, 635 nm fluorescence, GSK3A, primary screen (AID 1103). Further: the record names both GSK3A and GSK3B. Conditions: fluorescence 635 nm, higher = more signal.
The target in assay [7] is Epidermal growth factor receptor (Homo sapiens) (UniProt P00533). Description: compounds binding epidermal growth factor receptor – biochemical, small-molecule microarray, 635 nm fluorescence, primary screen (AID 1104).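 Further: score merges 667 nm emission intensity with spot signal to noise over triplicate slides.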 Conditions: EGFR binding, higher = more signal.
The target in assay [8] is Follistatin-related protein 3 (Homo sapiens) (UniProt O95633). As to the kind of experiment: compounds binding follistatin-related protein 3 – biochemical, small-molecule microarray, 635 nm fluorescence, primary screen (AID 1105).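 Further: score merges emission near 667 nm and signal to noise per printed spot across three slides.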 The note with it: FSTL3 binding, higher = more signal.
Assay [9] deals with Dickkopf-related protein 1 (Homo sapiens) (UniProt O94907). As to the kind of experiment: small molecules binding DKK1 protein – biochemical, small-molecule microarray, 635 nm fluorescence scan, primary screen (AID 1106).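 Further: score merges emission near 667 nm with signal to noise over three replicate slides.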 The note with it: higher = more signal.
Assay [10] relates to Inhibin beta A chain (activin A). Description: small molecules binding activin A – biochemical, small-molecule microarray, 635 nm fluorescence scan, primary screen (AID 1107).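 Further: mouse activin A protein probed at 4.33 µg/mL on printed slides; score merges bound-protein fluorescence near 667 nm with spot signal-to-noise.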 The note with it: INHBA, higher = more signal.

Chain of Epidermal growth factor receptor (Homo sapiens) (P00533 whole entry, looked up): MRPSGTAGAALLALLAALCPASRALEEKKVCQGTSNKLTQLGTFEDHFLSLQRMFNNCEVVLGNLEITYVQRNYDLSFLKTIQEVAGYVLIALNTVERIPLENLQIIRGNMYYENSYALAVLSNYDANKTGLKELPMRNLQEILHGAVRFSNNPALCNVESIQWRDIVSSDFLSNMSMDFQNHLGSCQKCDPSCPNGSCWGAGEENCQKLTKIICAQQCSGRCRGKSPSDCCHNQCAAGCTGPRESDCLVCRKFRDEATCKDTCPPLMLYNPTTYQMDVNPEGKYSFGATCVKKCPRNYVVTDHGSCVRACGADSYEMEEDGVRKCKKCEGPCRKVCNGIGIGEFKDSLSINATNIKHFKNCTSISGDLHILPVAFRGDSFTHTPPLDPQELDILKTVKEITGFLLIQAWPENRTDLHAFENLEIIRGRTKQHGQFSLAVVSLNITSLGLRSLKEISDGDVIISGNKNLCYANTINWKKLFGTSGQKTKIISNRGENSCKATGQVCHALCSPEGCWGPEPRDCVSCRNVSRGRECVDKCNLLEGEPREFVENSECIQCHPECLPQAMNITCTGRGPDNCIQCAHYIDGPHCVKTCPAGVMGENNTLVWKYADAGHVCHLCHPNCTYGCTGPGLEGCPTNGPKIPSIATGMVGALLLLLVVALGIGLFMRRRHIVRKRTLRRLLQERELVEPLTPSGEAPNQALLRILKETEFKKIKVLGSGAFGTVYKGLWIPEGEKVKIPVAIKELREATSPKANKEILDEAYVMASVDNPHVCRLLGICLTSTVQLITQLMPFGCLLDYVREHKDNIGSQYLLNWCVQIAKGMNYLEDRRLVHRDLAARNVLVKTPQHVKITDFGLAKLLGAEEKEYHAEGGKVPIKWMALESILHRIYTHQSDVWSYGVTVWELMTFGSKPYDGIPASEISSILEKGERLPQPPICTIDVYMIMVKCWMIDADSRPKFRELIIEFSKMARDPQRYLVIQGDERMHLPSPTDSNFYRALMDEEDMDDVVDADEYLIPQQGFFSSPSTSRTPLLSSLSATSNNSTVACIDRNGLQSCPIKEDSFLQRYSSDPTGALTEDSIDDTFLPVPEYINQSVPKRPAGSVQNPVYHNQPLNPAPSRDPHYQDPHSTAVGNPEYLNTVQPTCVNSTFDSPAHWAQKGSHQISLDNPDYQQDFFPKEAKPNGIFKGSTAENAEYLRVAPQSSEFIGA
Chain of Follistatin-related protein 3 (Homo sapiens) (O95633 whole entry, looked up): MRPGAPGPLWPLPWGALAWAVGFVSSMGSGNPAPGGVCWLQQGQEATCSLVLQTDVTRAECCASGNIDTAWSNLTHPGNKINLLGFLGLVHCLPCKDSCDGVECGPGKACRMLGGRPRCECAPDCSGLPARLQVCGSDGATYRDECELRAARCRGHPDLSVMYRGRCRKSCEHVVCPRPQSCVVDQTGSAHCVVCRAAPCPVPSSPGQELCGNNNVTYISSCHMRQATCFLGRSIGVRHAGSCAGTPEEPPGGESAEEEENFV
Chain of Dickkopf-related protein 1 (Homo sapiens) (O94907 whole entry, looked up): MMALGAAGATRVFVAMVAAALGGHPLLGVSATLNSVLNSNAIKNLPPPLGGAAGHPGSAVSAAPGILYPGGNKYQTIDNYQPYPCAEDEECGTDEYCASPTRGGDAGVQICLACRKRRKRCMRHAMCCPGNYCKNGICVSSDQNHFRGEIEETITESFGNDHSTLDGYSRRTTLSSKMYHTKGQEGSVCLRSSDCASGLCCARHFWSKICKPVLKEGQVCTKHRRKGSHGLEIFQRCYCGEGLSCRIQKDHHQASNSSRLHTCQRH
Chain of Fibroblast growth factor 10 (Homo sapiens) (O15520 whole entry, looked up): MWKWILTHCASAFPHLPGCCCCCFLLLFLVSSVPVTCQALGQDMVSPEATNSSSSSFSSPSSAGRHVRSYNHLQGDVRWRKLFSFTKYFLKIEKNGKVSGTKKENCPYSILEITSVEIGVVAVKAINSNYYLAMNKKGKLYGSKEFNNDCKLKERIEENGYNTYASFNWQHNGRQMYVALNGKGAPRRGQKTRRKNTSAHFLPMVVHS

In the case of `C=CCOC(=O)[C@@H]1[C@H]2C(=O)O[C@H](c3ccccc3)[C@H](c3ccccc3)N2[C@H](c2ccc(OCCOC(=O)[C@H]3C[C@H]4C(=O)N[C@@H](CCCCNC(C)=O)C(=O)N4[C@H]3c3cccc(OCCO)c3)cc2)[C@@]12C(=O)Nc1ccc(I)cc12`, the composite z-score in assay [1] worked out at 1.52; in assay [2], 0.453; in assay [3], 0.182; in [5], 0.909; in assay [6], 1.32; in assay [7], 0.771. For the same compound, the composite z-score in assay [8] is 1.23; in assay [9] it was 1.45; in assay [10], 0.124. For the same compound, the z-score in [4] is 0.357 (inactive).
`COc1c(C)cc(-c2cc3c(c(-c4ccccc4)n2)[Si](C(C)C)(C(C)C)OC3)cc1C`: the composite z-score in [1] was 0.0039; in assay [2], 0.068; in assay [3], -0.676; in [5] it was -0.216; in assay [6] it was -0.39; in assay [7], 0.186. In addition, the composite z-score in assay [8] was -0.355; in assay [9], 0.189; in [10], 1.08. In addition, in assay [4], the z-score is -0.0426 (inactive).
With `CCCCN1CC=CC23O[C@@H]4C=CCOC(=O)[C@@H]4[C@H]2C(=O)N(C(C)CO)[C@@H]3C1=O` (stereo not given in full), the composite z-score in assay [1] is 1.1; in [2], 0.198; in assay [3] it was 0.774; in [5], -0.291; in assay [6], -1.44; in assay [7], -1.21. Besides, the composite z-score in assay [8] is -1.22; in assay [9], -1.14; in assay [10], 0.286. Also, in assay [4], the z-score was 0.408 (inactive).
On to `C=CCC(OC(C)=O)[C@@H]1[C@@H](N(Cc2cc3ccccc3o2)C(=O)c2ccc(C)cc2)c2cc(OCCCO)ccc2N1C(=O)Cc1ccc2ccccc2c1` (stereo not given in full), for which the composite z-score in assay [1] was -0.45; in assay [2] it was 0.258; in [3], 0.43; in assay [5] it was -0.204; in [6], -0.822; in [7], -0.0197. Also, the composite z-score in assay [8] was -0.32; in assay [9], 0.182; in assay [10] it was 1.2. Besides, the z-score in [4] was -0.793 (inactive).
As for `O=C1C[C@]2(c3ccc([N+](=O)[O-])cc3)C(=O)N(Cc3ccccc3)c3cc(CO)ccc3[C@H]2N1CC12CC3CC(CC(C3)C1)C2`, the composite z-score was -1.44 in assay [1]; 1.03 in assay [2]; 0.259 in [3]; -0.36 in assay [5]; -0.855 in [6]; -0.478 in assay [7]. For the same compound, the values for the composite z-score in assay [8], in [9] and in [10] were -0.791, -0.852 and -0.544, respectively. In assay [4], the z-score is 1.39 (inactive).
As for `O=C1NC(=O)C2C1C=CC(C(O)c1ccc(Br)cc1)N2Nc1ccccn1` (stereo not given), the composite z-score was determined as 0.246 in assay [1]; 0.71 in [2]; 0.662 in assay [3]; 0.557 in [5]; 0.389 in assay [6]; 0.12 in [7]. The composite z-score in assay [8] is 0.28; in [9], 1.27; in [10] it was 1.37. In assay [4], the z-score was -0.141 (inactive).
As to `[N-]=[N+]=Nc1ccccc1C[C@]1(C(=O)NCc2ccccc2)N=C(c2ccc(OCCCO)cc2)O[C@H]1c1ccccc1`, the composite z-score is 1.13 in [1]; 0.966 in assay [2]; 1.01 in [3]; 1.09 in assay [5]; -0.235 in assay [6]; -0.269 in assay [7]. Also, the composite z-score in assay [8] is 0.461; in [9] it was -0.684; in assay [10], 0.784. Further, the z-score in assay [4] is 0.843 (inactive).
Take `O=C(CS)NCCCCCCNC(=O)[C@@H]1C[C@@H]2C(=O)N3CCC[C@H]3C(=O)N2[C@@H]1c1cccc(OCCO)c1`: the composite z-score was determined as 1.62 in assay [1]; 0.0302 in [2]; 0.396 in assay [3]; 0.964 in assay [5]; 0.896 in assay [6]; 0.559 in assay [7]. Besides, the figures for the composite z-score in assay [8], in assay [9] and in assay [10] were 0.704, 0.426 and 0.653, respectively. In [4], the z-score is -1.77 (inactive).
`C=C(COC)/C(=C/C[C@@H](OC(=O)c1ccncc1)c1ccc(OCCO)cc1)c1cnc2ccccc2c1`: the composite z-score in assay [1] was 0.212; in assay [2], 0.0923; in assay [3] it was -0.0001; in assay [5], 1.46; in assay [6], 1.3; in assay [7] it was 1.35. In addition, the composite z-score was found to be 1.58 in assay [8], 0.99 in [9] and 1.95 in assay [10]. Further, in [4], the z-score was -0.275 (inactive).
With `CCOC(=O)C[C@H]1[C@H](OC(=O)c2ccc(-c3ccccc3)cc2)[C@@H](NC(=O)C2CCCCC2)c2cc(OCCCO)ccc2N1C(=O)c1ccccc1`, the composite z-score is 0.3 in assay [1]; -0.141 in assay [2]; -0.464 in assay [3]; 0.616 in [5]; 0.258 in assay [6]; 0.0979 in [7]. Besides, the values for the composite z-score in [8], in assay [9] and in assay [10] were 0.584, 0.237 and 0.117, respectively. Further, in [4], the z-score was -0.0213 (inactive).
With `CN(C)CCCNC(=O)[C@@]1(C)c2ccccc2C(=O)N(Cc2cc(C(F)(F)F)cc(C(F)(F)F)c2)[C@H]1c1ccc(CO)cc1`, the composite z-score in [1] was 1.01; in assay [2] it was 0.202; in assay [3] it was 0.0634; in [5], -0.753; in assay [6], -0.477; in [7] it was -1.9. Moreover, the composite z-score in assay [8] is -1.14; in assay [9], -0.992; in [10], -1.34. The z-score in assay [4] was -1.24 (inactive).
For the compound `COCCCNC(=O)[C@@H]1c2ccccc2C(=O)N(Cc2ccccc2C(F)(F)F)[C@H]1c1ccc(CO)cc1`, the composite z-score in [1] was 1.58; in [2], 0.484; in assay [3], 0.879; in assay [5], -0.0537; in assay [6] it was 0.575; in assay [7], -0.222. Besides, the figures for the composite z-score in assay [8], in assay [9] and in assay [10] were -0.582, -0.595 and 0.923, respectively. Further, the z-score in assay [4] was 0.354 (inactive).
With `O=C1O[C@@H](c2ccccc2)[C@@H](c2ccccc2)N2[C@@H](c3ccccc3OCCO)[C@]3(C(=O)Nc4ccccc43)[C@@H](C(=O)NC[C@H](O)c3ccccc3)[C@H]12`, the composite z-score was 1.11 in [1]; 0.597 in assay [2]; 0.76 in assay [3]; -0.369 in [5]; 0.342 in assay [6]; -0.528 in assay [7]. Moreover, the composite z-score was 0.0805 in assay [8], -0.547 in assay [9] and -0.189 in assay [10]. The z-score in assay [4] was -1.66 (inactive).
With `[N-]=[N+]=Nc1ccccc1C[C@@]1(C(=O)O)N=C(c2ccc(OCCCO)cc2)O[C@@H]1c1ccccc1`, the composite z-score in assay [1] is 1.56; in assay [2], 0.609; in assay [3] it was 0.945; in assay [5], 0.0372; in [6] it was 0.0458; in [7], -0.423. For the same compound, the composite z-score was 0.126 in assay [8], -0.829 in [9] and 0.638 in [10]. For the same compound, the z-score in assay [4] was -0.282 (inactive).
`COCC(=C=CC[C@H](O)c1cccc(OCCO)c1)C[C@H](O)c1ccccn1`: the composite z-score in assay [1] is 0.543; in assay [2] it was 0.161; in [3] it was -0.173; in assay [5], 1.3; in [6], -0.214; in [7], -0.366. The composite z-score is -0.0496 in assay [8], 0.354 in assay [9] and 0.281 in assay [10]. The z-score in [4] is -1 (inactive).
Consider `COc1c(C)cc(-c2cc3c(c(Cc4ccccc4)n2)[Si](C(C)C)(C(C)C)OC3)cc1C`, for which the composite z-score was 0.214 in assay [1]; -0.0724 in assay [2]; -0.313 in assay [3]; 0.0744 in [5]; -0.0485 in assay [6]; 0.181 in assay [7]. Also, the composite z-score in [8] stood at 0.235; in assay [9], 0.0324; in assay [10], 0.137. Moreover, the z-score in [4] was -0.206 (inactive).
